Screening results as filed in PubChem.
Tb PYK inh – qHTS of Trypanosoma Brucei Inhibitors; Potency, µM (top dose mostly 76.8 µM), without a hit: at the highest dose activity, negative = inhibition, most hits filed as inhibitors; hit rate 0.12% among 410,000; TbPYK enzyme, Kinase-Glo Plus ATP luminescence, 45 min; pyruvate kinase (Trypanosoma brucei), Q57TT1; AID 624173, 2012; active means well fitted curve in the direction sought with a large enough effect; inconclusive means small, poorly fitted or top-dose-only effect, or another doubt; inactive means no such curve, though single readings can be large; an effect the other way counts as inactive or inconclusive; further: potency means the concentration at half of the fitted maximal effect; on the % scale 0 is the no-effect control and ±100 the full control effect; nearly all actives have a fitted effect of over 50% in size
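Enzyme and substrate buffer are dispensed first and compound is pin-transferred. ADP at 130 uM final then starts the reaction, which runs 45 min at room temperature. Detection reagent is added for 10 min before luminescence is imaged.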
CHX counter – Cycloheximide Counterscreen for Small Molecule Inhibitors of Shiga Toxin | AID 2314, 2010 | max response, % | hit rate 12% among 300,000 | cell reporter, cycloheximide protein synthesis inhibition counterscreen; in the data active means max response mostly above about 13%, no sharp cut-off; inactive means mostly below about 14%; further: read at 38.3 µM for the half of the compounds with a filed dose; 0% is about no effect
Shiga toxin inh – A qHTS for Small Molecule Inhibitors of Shiga Toxin. Vero cells, Shiga toxin protein synthesis inhibition reporter. inhibition, % at 38.7 µM. hit rate 9.2% among 290,000. AID 2315, 2010; in the data active means inhibition mostly above about 28%, no sharp cut-off; inactive means mostly below about 43%; further: 0% is about no effect
NS1 function inh – qHTS Assay for Inhibitors of Influenza NS1 Protein Function | hit rate 0.4% among 270,000 | Potency, µM (highest dose often 46.1 µM), for the others: at the top dose activity, positive = more growth | AID 2326, 2010; further: potency means the concentration at half of the fitted maximal effect; actives are rising curves; nearly all actives have a fitted effect of over 50% in size
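Growth recovery, yeast-based: influenza A NS1 expressed in S. cerevisiae causes slow growth, and suppressors are detected by OD600. The parent strain without NS1 is used as positive control.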
SARS PLP yeast – qHTS of Yeast-based Assay for SARS-CoV PLP; S. cerevisiae expressing SARS-CoV PLpro, growth rescue; Potency, µM (doses to about 32.9 µM), without a hit: top-dose activity, positive = growth rescue, usual class: activators; hit rate 0.19% among 330,000; AID 485353, 2010; further: potency means the concentration at half of the fitted maximal effect; 0% is about no effect; nearly all actives have a fitted effect of over 55% in size
LmPK inh – qHTS Assay for Inhibitors of Leishmania Mexicana Pyruvate Kinase (LmPK) | hit rate 0.37% among 290,000 | purified LmPK, Kinase-Glo ATP luminescence, 1 h | Potency, µM (series often up to 57.5 µM), without a hit: at the top dose activity change, negative = inhibition, actives largely listed as inhibitors | AID 1721, 2009 | Q27686; active means well fitted curve in the direction sought with a large enough effect; inconclusive means small, poorly fitted or top-dose-only effect, or another doubt; inactive means no such curve, though single readings can be large; an effect the other way counts as inactive or inconclusive; further: potency means the concentration at half of the fitted maximal effect; on the % scale 0 is the no-effect control and ±100 the full control effect
Target sequence (Q27686 whole entry, looked up): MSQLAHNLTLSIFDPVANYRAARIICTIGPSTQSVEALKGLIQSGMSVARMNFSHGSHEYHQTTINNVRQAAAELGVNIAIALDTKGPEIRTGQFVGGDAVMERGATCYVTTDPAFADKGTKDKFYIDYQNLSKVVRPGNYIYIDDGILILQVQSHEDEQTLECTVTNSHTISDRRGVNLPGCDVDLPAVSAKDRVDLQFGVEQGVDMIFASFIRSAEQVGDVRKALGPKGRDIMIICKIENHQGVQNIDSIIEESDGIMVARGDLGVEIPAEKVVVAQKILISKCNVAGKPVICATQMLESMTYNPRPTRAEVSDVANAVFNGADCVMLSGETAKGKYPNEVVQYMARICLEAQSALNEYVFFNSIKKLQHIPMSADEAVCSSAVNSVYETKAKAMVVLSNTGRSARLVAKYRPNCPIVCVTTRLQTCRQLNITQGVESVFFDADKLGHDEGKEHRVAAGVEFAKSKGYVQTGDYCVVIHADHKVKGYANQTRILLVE
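Purified LmPK (0.1 nM) with 0.5 mM PEP and 0.1 mM ADP in imidazole buffer pH 7.2 with MgCl2/KCl, 1 h at room temperature. ATP formed was read by luciferase luminescence and normalized to no-enzyme and uninhibited controls.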
Starred values were filed as active, the others as inactive; ? = inconclusive; . = no result shown; + = active, no number. This excerpt belongs to a sample that is enriched for hits. Unless noted, the call rests on the fitted dose curve.

SMILES | Tb PYK inh | CHX counter | Shiga toxin inh | NS1 function inh | SARS PLP yeast | LmPK inh
CC(C)CN(C)C(=O)CCc1nnc(Cc2ccc(-c3ccccc3)cc2)o1 | -6% | 22* | 38 | -6% | 0% | 0%
COc1ccc(-c2nn(-c3ccccc3)cc2N)cc1 | -2% | 61* | 183* | . | -1% | -4%
Cc1ccc(Oc2ccc(C(F)(F)F)cc2[N+](=O)[O-])c([N+](=O)[O-])n1 | 3% | 30* | 58 | -3% | -2% | 1%
O=C(Nc1ccc(Cl)cc1)N1CCCC1 | 4% | 14* | 36 | -29% | -22% | -2%
CNc1ncc(C(=O)c2ccc(-c3ccccc3)cc2)s1 | -3% | 45* | 64* | -3% | -3% | -1%
CCN(CC)c1ccc(/C=N/NC(=O)c2ccc3nc[nH]c3c2)c(O)c1 | -4% | -3 | 16 | -4% | 3.2µM* | 0%
CCN(CC)c1ccc(/C=N/NC(=S)NC)c(O)c1 | -7% | 30* | 77* | . | 29% | 5%
O=C(NCCCn1cccn1)c1cc(COc2ccccc2)on1 | 4% | . | . | . | . | .
Cc1cc(-c2ccc(F)cc2)nc2cc(C(N)=O)nn12 | -15% | 0 | -4 | 3% | -7% | 3%
Cn1c(O)c(C=Nc2ccc(Br)cc2)sc1=O | 2% | 45* | 80* | . | -1% | 2%
Cc1cccc(NC(=O)CCCN=C2NS(=O)(=O)c3ccccc32)c1C | 0% | . | . | . | 0% | .
Clc1ccccc1-c1nnc(-c2ccc3c(c2)OCO3)o1 | -4% | 29* | 93* | . | -5% | -18%
CN(C)c1ccc(NC(=O)c2ccc(N3CCOCC3)nc2)cc1 | -26% | 34* | 79* | 0% | 2% | -9%
Brc1ccc(-c2cn3cccnc3n2)cc1 | -10% | 35* | 75* | -4% | -17% | 0%
O=[N+]([O-])c1ccc(NC(=S)N/C(=N/CS(=O)(=O)c2ccccc2)c2ccccc2)cc1 | -4% | 28* | 56* | 5% | 6% | 0%
C=CCn1c(-c2cccs2)nc2ccccc21 | 0% | 16* | 23* | -32% | -9% | -17%
CCOC(=O)[C@]12CCCC=C1N(Cc1ccc(Cl)cc1Cl)C(=O)[C@H](CC(=O)NCCC(C)C)C2 | -1% | . | . | . | . | .
O=C(O)CC1=C(Nc2ccccc2)C(=O)N(c2ccccc2)C1c1ccc(F)cc1 (centres undefined) | -7% | 52* | 99* | 20% | -16% | 0%
CN(C(=O)COC(=O)c1nc(Cl)c(Cl)c(Cl)c1Cl)C1CCS(=O)(=O)C1 (centres undefined) | 3% | 54* | 60 | -4% | 0% | 1%
Nc1cc(N)nc(SCC(=O)Nc2ccccc2)n1 | 1% | -3 | 12 | 4% | -4% | 3%
Nc1[nH]c(N=NC(=O)c2ccccc2O)c2ccccc12 | 2% | 58* | 81* | 24% | 16% | -12%
Clc1ccc(-c2cn3cccnc3n2)cc1 | 1% | 19* | 22 | -7% | 1% | -1%
Cc1cccc(Cn2c(=O)n(Cc3ccc(C(=O)NC4CCN(Cc5ccccc5)CC4)cc3)c(=O)c3ccccc32)c1 | -1% | . | . | . | . | .
CC(=O)Nc1nc(-c2ccc3c(c2)CCO3)cs1 | -5% | 29* | 74* | -4% | 0% | -7%
Cc1nc2ccc(S(=O)(=O)CCC(=O)Nc3ccc(C)c(C)c3)cc2s1 | 1% | . | . | . | . | .
SMILES | Tb PYK inh | CHX counter | Shiga toxin inh | NS1 function inh | SARS PLP yeast | LmPK inh
CCCN1CCC(=O)N(C(CSc2ccc(C)cc2)CC(C)C)CC1 (centres undefined) | . | 42* | 77* | . | . | .
CCOC(CNC(=O)c1ccc2nc(N3CCC(C)CC3)sc2c1)OCC | -12% | 25* | 57 | -3% | -4% | 2%
CC12C=CC(=O)C=C1CCC1C2=CCC2(C)C1CC[C@@H]2C(=O)CN1CCN(c2cc(N3CCCC3)nc(N3CCCC3)n2)CC1 (some centres undefined) | . | -2 | 20 | . | . | .
O=C1Oc2ccccc2C(=O)C1C(CC(O)c1ccc(-c2ccc(Br)cc2)cc1)c1ccccc1 (centres undefined) | 0% | . | . | . | . | .
COc1cc(CNc2ccc3[nH]c(=O)[nH]c3c2)ccc1OCc1cccc(C)c1 | 2% | 21* | 37 | 6% | 3% | 4%
N/C(=N\N=C\c1cccc([N+](=O)[O-])c1)c1nonc1N | 1% | 50* | 76* | 0% | 1% | 2%
Cc1cccc(Nc2nc(N)nc(CSc3nccc(C)n3)n2)c1 | -2% | 6 | 49 | -8% | 3% | 2%
CC1CN(C(=O)Nc2ccc(C(=O)NCc3cccc(F)c3)cc2)c2ccccc2S1 (centres undefined) | 7% | . | . | . | . | .
Cc1nnc(N/N=C/c2ccc(-c3ccccc3F)o2)n1N | -6% | 25* | 150* | . | -5% | -4%
CCc1cccc2c(-c3ccccc3)nc(SCC(=O)Nc3ccccc3)nc12 | -2% | . | . | . | . | .
CC(=O)c1oc2ccccc2c1N | 0% | 0 | -2 | 2% | 6% | 3%
COc1ccc(OC)c(Nc2nc(-c3sc(C)nc3C)cs2)c1 | -5% | 11 | 49 | -52% | -14% | -3%
CCOc1ccc(CCNC(=O)c2cc3c(=O)oc4ccc(C)cc4c3s2)cc1OCC | -8% | . | . | . | . | .
CCOC(=O)C(Nc1ccc2ccccc2c1)C(=O)OCC | -3% | 74* | 80* | . | -62% | -2%
CC(C)C[C@@H](CSc1ccccc1)N1CCN(CC(C)C)CCC1=O | -9% | 35* | 47* | -17% | -3% | 2%
O=c1cc(/C=C/c2ccccc2)oc2ccccc12 | -2% | 47* | 107* | -31% | -17% | -24%
Cc1ccc(C(=O)Nc2nnc(SCC(=O)N3CCCc4ccccc43)s2)cc1 | -3% | 33* | 49* | 9% | -30% | -3%
Cc1ccc(Nc2nc(N)nc(N)c2N=O)cc1C | -3% | . | . | . | . | .
Cc1ccc(N2CCN(c3nc4ccccc4n4nnnc34)CC2)c(C)c1 | -3% | . | . | . | . | .
Cc1cccc(C)c1OCc1nnc(NC(=O)CSc2ccc(Cl)cc2)s1 | 5% | -4 | -8 | 2% | -17% | -1%
CCC(=O)c1ccc(OCC(=O)OCC(=O)NCC2CCCO2)cc1 (centres undefined) | 0% | 19* | 20 | 17% | -2% | -11%
Brc1ccc(OCCCN2CCOCC2)cc1 | -7% | 14* | 30 | -10% | 6% | -10%
CCC(C)Sc1nnc(NS(=O)(=O)Cc2ccccc2)s1 (centres undefined) | -3% | 15* | 22 | ? | 3% | 0%
CCN(CC(=O)Nc1c(F)cccc1F)C(=O)c1cc(-c2cccs2)nn1-c1ccccc1 | -5% | . | . | . | -5% | .
CCc1ccccc1NC(=O)c1cc(-c2cccc(O)c2)on1 | -3% | 20* | 61 | -8% | 1% | 1%
CCOC(=O)c1sc(NC(=O)CSc2nccc(C)n2)nc1C | 5% | 1 | 23 | 0% | -1% | 3%
COc1cccc(CNC(=O)c2ccc(Cn3c(SCc4ccccc4)nc4cccnc43)cc2)c1 | -1% | . | . | . | . | .
